The list is not random: actives were taken first. Their share in the collection is about 2.4%.
ADAM17 inh: ADAM17 inhibitors, primary screen, biochemical, QFRET; recombinant ADAM17, EDANS/DABCYL FRET peptide cleavage; inhibition, % at 6.95 µM; actives 0.83% (n = 370,000);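 active = inhibition above the mean of compounds lying between control limits plus 3 SD, set per campaign, cut at about 8.5% in these data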;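 also: 0% = DMSO-only wells as the low control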
CendR NRP1 mod: modulators of CendR peptide binding to NRP-1, primary screen, biochemical, fluorescence polarization, uHTS; Neuropilin-1 (Homo sapiens), O14786; FAM-RPARPAR peptide binding to NRP-1; inhibition, % at 25 µM; actives 0.85% (n = 360,000);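 active = inhibition or corrected inhibition above about 18%, plus a signal ratio from 0.5 to 1.5, limit read from the data, passing the limit was not always enough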
APOBEC3G inh: APOBEC3G DNA deaminase inhibitors, primary screen, biochemical, fluorescence, single-stranded DNA substrate, uHTS. actives 0.28% (n = 330,000). inhibition, % at 20 µM. recombinant A3G, ssDNA deamination FAM/TAMRA fluorescence. DNA dC->dU-editing enzyme APOBEC-3G (Homo sapiens), Q9HC16;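 active = inhibition of at least 40% at 20 µM, with no more than 30% in the related APOBEC3A deaminase screen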;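 also: plate controls were DMSO wells with A3G for no effect and wells lacking A3G enzyme for full effect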
ADAM10 inh: human ADAM10 inhibitors, primary screen, biochemical, QFRET, HTS | Disintegrin and metalloproteinase domain-containing protein 10 (Homo sapiens), O14672 | recombinant ADAM10, EDANS/DABCYL FRET peptide cleavage, 3 h | inhibition, % at 7 µM | actives 0.62% (n = 370,000);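 active = inhibition above a per-campaign cutoff equal to the mean of compounds falling between control-based bounds plus 3 SD, cut at about 20% in these data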;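 also: 0% = DMSO wells while the 100% control is not disclosed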
Target sequence (O14672 214-748 limits assumed): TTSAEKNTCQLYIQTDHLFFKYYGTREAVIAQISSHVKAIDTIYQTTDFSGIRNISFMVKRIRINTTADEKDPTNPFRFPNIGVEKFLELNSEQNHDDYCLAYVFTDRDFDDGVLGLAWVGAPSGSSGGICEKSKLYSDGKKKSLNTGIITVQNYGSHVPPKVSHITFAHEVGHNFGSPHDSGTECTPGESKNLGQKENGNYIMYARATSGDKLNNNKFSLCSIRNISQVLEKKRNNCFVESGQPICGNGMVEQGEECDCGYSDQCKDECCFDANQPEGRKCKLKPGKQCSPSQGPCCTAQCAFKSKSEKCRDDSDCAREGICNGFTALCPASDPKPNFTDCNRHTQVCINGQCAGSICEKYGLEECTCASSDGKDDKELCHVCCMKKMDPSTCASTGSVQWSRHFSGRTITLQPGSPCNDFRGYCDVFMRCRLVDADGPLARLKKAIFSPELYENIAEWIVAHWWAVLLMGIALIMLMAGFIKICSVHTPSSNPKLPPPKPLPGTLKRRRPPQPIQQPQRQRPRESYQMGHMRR
A3A deaminase: APOBEC3A ssDNA deaminase inhibitors, primary screen, selectivity assay for APOBEC3G inhibitor project, biochemical, FAM/TAMRA oligo cleavage fluorescence. inhibition, % at 20 µM. DNA dC->dU-editing enzyme APOBEC-3A (Homo sapiens), P31941. recombinant A3A, FAM/TAMRA ssDNA deamination fluorescence. actives 0.41% (n = 330,000);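 active = at least 40% inhibition at 20 µM here, with at most 30% in a related deaminase screen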;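 also: plate controls were A3A with DMSO for no effect and wells lacking A3A enzyme for full effect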
ADAM10 confirm: human ADAM10 inhibitors, confirmation, biochemical, QFRET, triplicate | actives 1% (n = 2,100) | ADAM10 QFRET peptide cleavage, EDANS fluorescence | shares compounds with ADAM10 inh | inhibition, % at 6.95 µM | AID 743208, 2013;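 active = inhibition above about 20% chosen separately for each screening run, limit read from the data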;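 also: 0% = DMSO wells and 100% = marimastat wells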
ADAM17 ctr: ADAM17 inhibitors, counter-screen for ADAM10 exosite inhibitor project, biochemical, QFRET, high throughput; actives 0.5% (n = 2,100); shares compounds with ADAM10 inh; ADAM17 QFRET peptide cleavage, EDANS fluorescence; inhibition, % at 6.95 µM; AID 743214, 2013;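 active = mean triplicate inhibition above the solvent-only control wells' mean plus 3 SD, cut at about 12% in these data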;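 also: 0% = DMSO wells and 100% = marimastat wells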
ADAM10 ctr: ADAM10 inhibitors, counter-screen for ADAM17 exosite inhibitor project, biochemical, FRET, human ADAM10; actives 47% (n = 2,900); shares compounds with ADAM17 inh; recombinant ADAM10, EDANS/DABCYL FRET peptide cleavage, 3 h; inhibition, % at 6.95 µM;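 active = mean inhibition over the triplicate runs exceeds the activity threshold set in the earlier primary screen, cut at about 20% in these data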;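 also: 0% = DMSO wells and 100% = marimastat wells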
ADAM17 confirm: ADAM17 inhibitors, hit retest, confirmation, biochemical, QFRET peptide cleavage. shares compounds with ADAM17 inh. inhibition, % at 6.95 µM. recombinant ADAM17, EDANS/DABCYL QFRET peptide cleavage. actives 65% (n = 2,900);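 active = mean inhibition across replicates above the hit cutoff set in the primary screen, cut at about 8.5% in these data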;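 also: 0% = DMSO wells and 100% = marimastat wells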
* = called active by the depositor.

Screening Brc1ccc(-c2csc(N3CCC(c4nn[nH]n4)CC3)n2)cc1 returned ADAM17 inh -2 and ADAM10 inh 6.
COc1cccc(NC(=O)Nc2nc3ncccn3c2-c2ccc(C)cc2)c1 was read as ADAM17 inh -15 and ADAM10 inh -48.
`CC(C)(C)OC(=O)N1CCC(NC(=O)c2nc[nH]c2C(=O)NC2CCN(C(=O)OC(C)(C)C)CC2)CC1` gave ADAM17 inh -4, CendR NRP1 mod -4, APOBEC3G inh 19, ADAM10 inh -6 and A3A deaminase -2.
For O=C(Nc1cccc(Cl)c1)OCCOCCOC(=O)Nc1cccc(Cl)c1 the results were ADAM17 inh 9.8*, CendR NRP1 mod -21, ADAM10 inh 21*, ADAM10 confirm 4, ADAM17 ctr 2, ADAM10 ctr 20 and ADAM17 confirm 13*.
COC(=O)c1ccccc1NC(=O)Nc1ccc(Br)cn1 was read as ADAM17 inh -3, CendR NRP1 mod -9, APOBEC3G inh -1, ADAM10 inh -7 and A3A deaminase 2.
Screening C#CCN(Cc1ccco1)C(=O)c1nnc2c3cc(OC)ccc3n(S(=O)(=O)c3ccc(OC)cc3)c2n1 returned ADAM17 inh -11 and ADAM10 inh -25.
Screening CCOC(=O)[C@@]12CCC3=C1N(CCC3)C(=O)[C@H](CC(=O)N1CCOCC1)C2 returned ADAM17 inh -5 and ADAM10 inh -11.
For C=CCC[C@H](Cc1ccc(F)cc1)C(=O)OC[C@@H](Cc1c[nH]c2ccccc12)NC(=O)[C@@H](CC=C)CC(=O)N(CCO)Cc1ccccc1 the results were ADAM17 inh 15*, CendR NRP1 mod 5, APOBEC3G inh -10, ADAM10 inh 41*, A3A deaminase -4, ADAM10 confirm 12, ADAM17 ctr 3, ADAM10 ctr 48* and ADAM17 confirm 23*.
For c1ccc(OCCOCCOc2ccccc2)cc1 the results were ADAM17 inh -5, CendR NRP1 mod 13 and ADAM10 inh -8.
`COc1cc(/C=N/NC(=O)[C@H](Cc2c[nH]c3ccccc23)NC(=O)OCC(C)C)cc([N+](=O)[O-])c1O` gave ADAM17 inh 16*, CendR NRP1 mod 15, APOBEC3G inh -5, ADAM10 inh 32*, A3A deaminase 7, ADAM10 confirm 5, ADAM17 ctr 0, ADAM10 ctr 13 and ADAM17 confirm 7.
`CC(C)CC1C(=O)N(Cc2cn(CCC3OCCO3)nn2)CCS(=O)(=O)N1Cc1ccc(-c2ccc(F)cc2)cc1` (centres undefined) gave ADAM17 inh 11*, CendR NRP1 mod -10, ADAM10 inh 25*, ADAM10 confirm 7, ADAM17 ctr 3, ADAM10 ctr 31* and ADAM17 confirm 17*.
S=c1[nH]nc(-c2ccco2)n1/N=C/c1cccc(Cl)c1 was read as ADAM17 inh -3, CendR NRP1 mod 7, APOBEC3G inh 32, ADAM10 inh 3 and A3A deaminase -2.
`O=C(CSc1nnc(-c2ccccc2)n1-c1ccc(Cl)cc1)Nc1ccc(OCc2ccccc2)cc1` gave ADAM17 inh 2 and ADAM10 inh 1.
CC(C)CC1C(=O)N(Cc2cn(CCC3OCCCO3)nn2)CCS(=O)(=O)N1Cc1ccc(-c2ccc(Cl)cc2)cc1 (centres undefined) was read as ADAM17 inh 2, CendR NRP1 mod 4 and ADAM10 inh -17.
CCN(CC)S(=O)(=O)c1cc([N+](=O)[O-])ccc1NNC(=O)Nc1ccccc1OC was read as ADAM17 inh 10*, CendR NRP1 mod 0, APOBEC3G inh -2, ADAM10 inh 26*, A3A deaminase -2, ADAM10 confirm 1, ADAM17 ctr 0, ADAM10 ctr 8 and ADAM17 confirm 7.
For O=C(/C=C/c1ccc(Cl)cc1)N1CCN(c2c(Cl)cccc2[N+](=O)[O-])CC1 the results were ADAM17 inh 12*, CendR NRP1 mod -10, APOBEC3G inh -7, ADAM10 inh 23*, A3A deaminase -3, ADAM10 confirm 4, ADAM17 ctr 1, ADAM10 ctr 19 and ADAM17 confirm 8.7*.
`NC(=O)[C@H]1CC2(CC(c3cccc(NC(=O)COc4ccc(Cl)cc4)c3)=NO2)CN1C(=O)c1ccc(Cl)cc1` (some centres undefined) gave ADAM17 inh 14*, CendR NRP1 mod 22, APOBEC3G inh -2, ADAM10 inh 36*, A3A deaminase -2, ADAM10 confirm 4, ADAM17 ctr 1, ADAM10 ctr 37* and ADAM17 confirm 22*.
For O=C1CCC(C(=O)OCc2nnc(-c3ccc(Cl)cc3)o2)=NN1 the results were ADAM17 inh 2, CendR NRP1 mod 7, APOBEC3G inh -2, ADAM10 inh -6 and A3A deaminase 1.
Cc1ccc(NC(=S)NNC(=O)CSc2nc3sc4c(c3c(=O)n2-c2ccccc2)CCCC4)cc1 was read as ADAM17 inh 1 and ADAM10 inh 14.

Screening results as filed in PubChem BioAssay.
